Reference: PubChem BioAssay (EPA / NIEHS)
Some structures have more than one record in an assay (separate samples or runs), and their calls can disagree. Calls of active or inactive are those of the source. Rule for the calls: active = hit-call score of the fitted dose curve at least 0.9, where 1 is the maximum; inactive = score below 0.9.

read-out: Interleukin-1 alpha (IL1a), IL1A (gene 3552); assay: BSK_LPS_IL1a: BioMAP Diversity Plus: LPS Assay for Interleukin-1 alpha (IL1a) Biomarker Activity (AID 2283080); details: primary human HUVEC with PBMC; actives raise or lower the signal
Procedure: BSK_LPS is a cell-based, multiplexed-readout assay that uses umbilical vein endothelium and peripheral blood mononuclear cells, a human vascular primary cell co-culture, with measurements taken at 24 hours after chemical dosing in a 96-well plate.BSK_LPS_IL1a is an assay component measured in the BSK_LPS assay. It measures IL-a antibody related to regulation of gene expression using ELISA technology.Data from the assay component BSK_LPS_IL1a was analyzed into 1 assay endpoint. This assay endpoint, BSK_LPS_IL1a, was analyzed with bidirectional fitting relative to DMSO as the negative control and baseline of activity. Using a type of binding reporter, gain or loss-of-signal activity can be used to understand changes in the signaling as they relate to the gene IL1A. Furthermore, this assay endpoint can be referred to as a primary readout, because this assay has produced multiple assay endpoints where this one serves a signaling function. To generalize the intended target to other relatable targets, this assay endpoint is annotated to the cytokine intended target family, where the subfamily is interleukins.
The levels of cell surface (or secreted, indicated by the prefix "s") biomarker endpoints were measured by ELISA. Overt cytotoxicity to cells in confluent adherent cultures (all systems other than the BT system) was assessed by measuring total protein levels using sulforhodamine B (SRB) staining in parallel cultures at the time of biomarker measurements, indicated as SRB endpoints. For proliferation assays for adherent cell types, individual cell types are cultured at sub-confluence and relative cell numbers quantified by SRB staining at time points optimized for each system (48 h: 3C and CASM3C systems; 72 h: BT and HDF3CGF systems; 96 h: SAg system). SRB was performed by staining cells with 0.1% SRB after fixation with 10% TCA and reading wells at 560 nm.Viability and proliferation of PBMC (T cells) was quantified by Alamar Blue reduction for the SAg and BT systems. For PBMC viability (referred to as PBMC Cytotoxicity within the assay endpoint names), cells were plated (75,000/well in a 96-well plate) and then chemical samples added for 1 h before addition of activators, SEB and TSST-1 (20 ng/mL final concentration each). Cells were incubated for 90 h. Then, Alamar Blue (20 uL/well) (Invitrogen, Cat DAL1100) was added for 6 h, and the plates were read with a fluorescence microplate reader at 546/580 nm (excitation/emission). For PBMC proliferation, cells were plated and activated as above but incubated for only 16 h prior to addition of Alamar Blue. Plates were read after 6 h.

SMILES	outcome	AC50
O=C(O)C(F)(F)C(F)(F)F	inactive	–
C=C(C)C(=O)OCC(F)(F)C(F)(F)C(F)(F)C(F)(F)C(F)(F)C(F)(F)C(F)(F)F	inactive	–
FC(F)(F)C(F)(F)C(F)(F)N(C(F)(F)C(F)(F)C(F)(F)F)C(F)(F)C(F)(F)C(F)(F)F	inactive	–
N=C(N)C(F)(F)C(F)(F)C(F)(F)C(F)(F)C(F)(F)C(F)(F)C(F)(F)F	inactive	38.2 µM (active)
FC(F)(F)C(F)(F)C(F)(F)C(F)(F)C(F)(F)C(F)(F)CC1CO1 (stereo not given)	inactive	–
CO[Si](OC)(c1ccccc1)c1ccccc1	inactive	–
CC(=O)Nc1ccc(N=Nc2cc(C)ccc2O)cc1	inactive	–
CCCCCCC(C)OC(=O)CCCCC(=O)OC(C)CCCCCC (stereo not given)	inactive	–
FC(F)(F)C(F)(F)C(F)(F)CI	inactive	–
FC(F)(F)C(F)(F)CNCC(F)(F)C(F)(F)F	inactive	–
CCc1ccc(C(c2ccc(CC)cc2)C(Cl)Cl)cc1	–	20 µM (active)
FC(F)(F)C(F)(F)C(F)(F)C(F)(F)CCI	inactive	–
O=C(O)C(F)(F)C(F)(F)OC(F)(F)F	inactive	–
OCC(F)(F)C(F)(F)C(F)(F)C(F)(F)C(F)(F)C(F)(F)F	inactive	–
OCC(F)(F)C(F)(F)C(F)(F)C(F)(F)C(F)(F)C(F)F	inactive	–
FC(F)(F)C(F)(F)C(F)(F)C(F)(F)C(F)(F)C(F)(F)C(F)(F)C(F)(F)F	inactive	–
O=C(O)C(F)(F)C(F)(F)C(F)(F)C(F)(F)F	inactive	–
FC(F)(F)C(F)(F)C(F)(F)C(F)(F)C(F)(F)C(F)(F)C(F)(F)I	inactive	–
Cc1ccc(S(=O)(=O)OCC(F)(F)C(F)(F)C(F)(F)C(F)(F)C(F)(F)C(F)F)cc1	inactive	–

SMILES	outcome	AC50
Oc1ccc(Nc2ccccc2)cc1	inactive	–
O=C(O)C(F)(F)C(F)(F)C(F)(F)C(F)(F)C(F)(F)C(F)(F)C(F)(F)C(F)(F)C(F)(F)C(F)(F)C(F)(F)C(F)(F)F	inactive	–
O=C(O)C(F)(F)C(F)(F)C(F)(F)C(F)(F)C(F)(F)C(F)(F)C(F)(F)C(F)(F)Cl	inactive	–
O=C(O)C(F)(F)C(F)(F)C(F)(F)C(F)(F)C(F)(F)C(F)(F)C(F)(F)C(F)(F)C(F)(F)C(F)(F)C(F)(F)C(F)(F)C(F)(F)F	inactive	–
CC(C)(C)C(=O)CC(=O)C(F)(F)C(F)(F)C(F)(F)F	inactive	–
O=C(O)C(F)(F)C(F)(F)C(F)(F)C(F)(F)C(F)(F)C(F)(F)C(F)(F)C(F)(F)C(F)(F)C(F)F	inactive	54.9 µM (active)
OCCCC(F)(F)C(F)(F)C(F)(F)F	inactive	–
FC1CC(F)(F)C(F)(F)C1(F)F (stereo not given)	inactive	–
C=C(C)C(=O)OCCC(F)(F)C(F)(F)C(F)(F)C(F)(F)C(F)(C(F)(F)F)C(F)(F)F	inactive	–
O=C(Cl)C(F)(F)C(F)(F)C(F)(F)C(F)(F)C(F)(F)C(F)(F)C(F)(F)C(F)(F)F	inactive	–
CCCCOCCOCCOC(=O)CCCCC(=O)OCCOCCOCCCC	inactive	–
O=C(O)C(F)(OC(F)(F)C(F)(OC(F)(F)C(F)(OC(F)(F)C(F)(F)C(F)(F)F)C(F)(F)F)C(F)(F)F)C(F)(F)F (stereo not given)	inactive	–
OCCCC(F)(F)C(F)(F)C(F)(F)C(F)(F)C(F)(F)C(F)(F)C(F)(F)F	inactive	46 µM (active)
FC(F)(F)C(F)(F)C(F)(F)C(F)(F)C(F)(F)C(F)(F)C(F)(F)Br	inactive	–
CCCCCCCCC(F)(F)C(F)(F)C(F)(F)C(F)(F)C(F)(F)C(F)(F)F	inactive	–
CCc1c(Br)c(Br)c(Br)c(Br)c1Br	inactive	–
CCCCCCOC(=O)c1ccccc1O	inactive	–
Nc1ccc([N+](=O)[O-])cc1O	inactive	–
